# Screens from PubChem.
# TDP1 cell CPT: qHTS for Inhibitors of human tyrosyl-DNA phosphodiesterase 1 (TDP1): qHTS in cells in presence of CPT; chicken DT40 Tdp1-/-;hTDP1 cells + 20 nM CPT, ATP luminescence, 48 h; Potency, µM (doses to about 46.2 µM), inactives show at the top dose activity change, negative = growth inhibition, actives largely listed as inhibitors; hit rate 12% among 420,000; further: potency means the concentration at half of the fitted maximal effect; on the % scale 0 is the no-effect control and ±100 the full control effect; nearly all actives have a fitted effect of over 55% in size
#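 Cell growth measured by CellTiter-Glo luminescence after a minimum 48 h, 37 C compound exposure with 20 nM CPT in Tdp1-knockout DT40 cells stably expressing hTDP1, seeded 400/well; qHTS titration format.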
# SW480 rereplic: A quantitative high throughput screen for small molecules that induce DNA re-replication in SW480 colon adenocarcinoma cells. SW480 DNA re-replication, Hoechst DNA content imaging, 48 h. Potency, µM (doses to about 46.1 µM), for the others: at the top dose re-replication activation, most hits filed as activators. hit rate 1.8% among 340,000. AID 624297, 2012; further: potency means the concentration at half of the fitted maximal effect; % of control where 0% means no effect; nearly all actives have a fitted effect of over 55% in size
#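 Hoechst fluorescence of nuclei (405 nm excitation, 500-530 nm emission) measured by plate-scanning imager after 48 hr compound exposure at 37 C; re-replication scored as increased number of nuclei with elevated intensity.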
# IL-1B inflam inh: qHTS for Inhibitors of Inflammasome Signaling: IL-1-beta AlphaLISA Primary Screen; hit rate 4.7% among 360,000; THP-1 LPS/ATP IL-1B secretion, AlphaLISA, 16 h; hits give low values; activity change, % at 57.5 µM; in the data active means activity change below about -50%; inconclusive means mostly about -30% to -49%; further: on the % scale 0 is the no-effect control and ±100 the full control effect
#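 THP-1 cells pretreated 1 hr with compounds (up to 57.5 uM final), then stimulated with LPS (250 ng/mL final) plus ATP (1.25 mM final); secreted IL-1B measured by AlphaLISA after 16 hr, decreased signal indicating inhibition.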
# DT40 TDP1 no CPT: qHTS for Inhibitors of human tyrosyl-DNA phosphodiesterase 1 (TDP1): qHTS in cells in absence of CPT; DT40 Tdp1-/- hTDP1 cells, no CPT, ATP luminescence, 48 h; Potency, µM (doses to about 46.2 µM), for inactives: at the top dose activity change, negative = growth inhibition, usual class: inhibitors; hit rate 15% among 420,000; AID 686978, 2013; further: potency means the concentration at half of the fitted maximal effect; on the % scale 0 is the no-effect control and ±100 the full control effect; nearly all actives have a fitted effect of over 55% in size
#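 Stably hTDP1-transfected Tdp1-null chicken DT40 cells were treated with library compounds minus camptothecin and grown for at least 48 hr at 37 °C, after which cellular ATP was quantified by luminescence.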
# BCR signal inh: qHTS Assay to Find Inhibitors of Chronic Active B-Cell Receptor Signaling | ABC-DLBCL IkBa-CBG/CBR reporter, luminescence ratio, 4 h | Potency, µM (highest dose often 46.1 µM), inactives show top-dose activity change, negative = inhibition, most hits filed as inhibitors | hit rate 0.05% among 340,000 | AID 493014, 2011; active means well fitted inhibition curve with a large enough effect in the signal ratio, with a control signal flat, not every such curve was filed as active; inconclusive means small, poorly fitted or top-dose-only effect, or effect the other way, or a change in a side signal; the % refers to the signal ratio;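 further: potency means the concentration at half of the fitted maximal effect; plate controls were basal doxycycline-induced cells for no effect and cells given 10 µM MG132 for full effect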
#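 Cell line TMD8 (human ABC DLBCL), stably expressing tet-inducible CBG68-IkBa fusion and CBR; IMDM/0.5% FBS; cpd up to 46 uM; dox induction, 4 h, 37C/5% CO2; dual luminescence; green/red ratio; MG132 control.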
# MCF10A rerep: A quantitative high throughput screen for small molecules that induce DNA re-replication in MCF 10a normal breast cells. MCF 10A DNA re-replication, Hoechst nuclear intensity, 48 h. Potency, µM (highest dose often 46.1 µM), without a hit: top-dose activity, positive = re-replication, usual class: activators. hit rate 2.9% among 350,000. AID 624296, 2012; further: potency means the concentration at half of the fitted maximal effect; % of control where 0% means no effect; nearly all actives have a fitted effect of over 50% in size
# The depositor's hits bear a star; ? = inconclusive; · = no result shown; ! = not active in a repeat; [ ] = dose if it differs, or a comment. Only some compounds are listed: those with a hit (about 19% of all), similar ones and a draw of the others. Unless noted, the call rests on the fitted dose curve; in most records, active means well fitted curve in the direction sought with a large enough effect; inconclusive means small, poorly fitted or top-dose-only effect, or another doubt; inactive means no such curve, though single readings can be large; an effect the other way counts as inactive or inconclusive.
SMILES,TDP1 cell CPT,SW480 rereplic,IL-1B inflam inh,DT40 TDP1 no CPT,BCR signal inh,MCF10A rerep
CCC(=Nc1ccc2c(c1)CCC2)c1c(O)n(C)c(=O)n(C)c1=O,12µM*,-2%,29,21µM*,-2%,-4%
CC(=O)C1CCC2C3CCC4CC(O)CCC4(C)C3CC(O)C12C (configuration not stated),11%,·,·,-22%,·,·
COc1ccc(NP(=O)(Oc2ccccc2OC)Oc2ccccc2OC)cc1,?,?,0,16µM*,-9%,?
Cc1ccc(-n2c(O)c(C=Nc3ccc(Br)cn3)c(=O)[nH]c2=O)cc1,8%,-33%,12,-4%,10%,6%
Cc1cc(C)n(-c2nc3nonc3nc2Nc2cccc(C)c2C)n1,?,-3%,10,?,2%,0%
Oc1ccc2c3c1O[C@H]1c4oc5ccccc5c4C[C@]4(O)[C@H](C2)N(CC2CC2)CC[C@@]314,9%,·,·,-3%,·,·
O=C(c1ccc(N2CC3CC(C2)c2cccc(=O)n2C3)c([N+](=O)[O-])c1)N1CCCC1 (configuration not stated),3%,-4%,8,-8%,-3%,1%
COc1cccc(CCNCc2ccc(SC)cc2)c1,-26%,22%,-65*,?,-2%,-2%
Oc1ccccc1-c1ccccc1,0%,15%,·,-10%,·,0%
CCN(CC)P(=O)(Oc1ccccc1)Oc1ccccc1,?,6%,-20,?,-8%,-2%
CC(C)(C)NC(=O)N1c2ccccc2Sc2ccccc21,-29%,-5%,12,1%,2%,?
COc1cc2c(c(OC)c1OC)-c1ccc(OC)c(=O)cc1C(NC(C)=O)CC2 (configuration not stated),0.018µM*,?,164,0.0092µM*,?,?
COC(=O)N1Cc2ccccc2-n2nncc2C1,?,·,8,?,·,·
CN(C(=O)Oc1cccc2cccnc12)c1ccccc1,0%,3%,1,-7%,0%,1%
CC1C(=O)N(Cc2ccc(F)cc2)c2ccccc2N1C(=O)c1c(F)cccc1F (configuration not stated),16µM*,11%,-2,?,?,-3%
CC(=O)O[C@@H]1CN2CCC1CC2,-4%,·,·,-6%,·,·
Cc1cc(S(=O)(=O)NCC(C)C)ccc1OCC(=O)N1CCN(Cc2ccccc2)CC1,?,?,-2,-65%,7%,8%
COc1cccc2c1C(=O)c1c(O)c3c(c(O)c1C2=O)C[C@@](O)(C(=O)CO)C[C@@H]3O[C@H]1C[C@H](N)[C@H](O[C@@H]2CCCCO2)[C@H](C)O1,0.19µM*,·,·,0.34µM*,·,·
CC(Cc1ccccc1Sc1ccc(O)cc1)N(C)C (configuration not stated),?,-1%[9.22 µM],-5,21µM*,-2%,-2%
CCOc1ccc(C(=O)c2cccs2)cc1,-11%,-4%,-21,-1%,?,-6%
NNC(N)=O,-1%,-37%,19,2%,3%,-9%
CCOC(=O)N1CCN(C(=O)Cn2ncc3c4ccccc4n(Cc4ccc(F)cc4)c3c2=O)CC1,1.6µM*,·,·,1.8µM*,·,·
CC(C)C(Br)C(=O)NC(N)=O (configuration not stated),12%,-3%,·,2%,·,2%
CCOC(=O)N1CCN(C(=O)C(CC(C)C)NS(=O)(=O)c2ccc3c(c2)oc(=O)n3C)CC1 (configuration not stated),-9%,-5%,-9,-4%,0%,?
CCOP(=O)(OCC)c1nc(-c2cccc3ccccc23)oc1N1CCOCC1,?,13%,-73*,10µM*,?,?
SMILES,TDP1 cell CPT,SW480 rereplic,IL-1B inflam inh,DT40 TDP1 no CPT,BCR signal inh,MCF10A rerep
Cc1ccc(C=C2C(Cl)=C(Cl)C(Cl)=C2Cl)cc1,3.3µM*,?,-6,5.2µM*,-1%,?
C[C@H]1CN([C@@H](C)CO)C(=O)c2cc(-c3cccnc3)cnc2O[C@H]1CN(C)Cc1ccc(Oc2ccccc2)cc1,?,·,-4,?,·,·
CN(C)[C@@H]1C(=O)C(C(N)=O)=C(O)[C@]2(O)C(=O)C3=C(O)c4c(O)ccc(Cl)c4[C@](C)(O)[C@H]3C[C@@H]12,·,-4%[20.6 µM],·,·,·,-4%[20.6 µM]
CN[C@@H](C)[C@H](O)c1ccccc1,18%,·,·,-11%,·,·
O=c1[nH]c2ccccc2n1C1CCN(C(c2nnnn2Cc2ccccc2)C2CC2)CC1 (configuration not stated),16µM*,·,-5,21µM*,·,·
Nc1c(C(=O)OCC2CCCO2)c2nc3ccccc3nc2n1Cc1cccs1 (configuration not stated),?,9%,-29,18µM*,?,?
C=Cn1ccnc1P(=S)(c1nccn1C=C)C1CCCCC1,?,15%,-2,?,7%,-4%
O=C(c1cc(-c2ccc(Cl)cc2)n[nH]1)N1CCN(S(=O)(=O)c2ccc(Br)s2)CC1,?,·,·,15µM*,·,·
CN(C)c1ccc(C=C2C(=O)NC(=S)NC2=O)cc1,8.2µM*,?,-102*,16µM*,·,?
O=C1OC(=O)C2C3CCC(O3)C12 (configuration not stated),11%,·,·,-10%,12%,·
COc1ccccc1CCNCc1ccc(OC)c(OC)c1OC,26µM*,2%,?,12µM*,-9%,1%
CC(C)c1ccc(NC(=O)N2C[C@H]3C[C@@H](C2)c2cccc(=O)n2C3)cc1,-20%,?,36,5%,-18%,22%
Cn1c(=O)c2c(nc(-c3ccc(N(CCCl)CCCl)cc3)n2C)n(C)c1=O,15µM*,?,?,26µM*,·,13%
COc1ccc(CCNC(=O)C(=O)NCC2OCCN2S(=O)(=O)c2ccc(Cl)cc2)cc1 (configuration not stated),?,-1%,-1,?,4%,9%
C=CCn1cc(C=C2C(=O)NC(=O)NC2=O)c2ccccc21,-28%,-11%,-12,-25%,-2%,5%
Fc1ccc(NC(=S)N2Cc3ccccc3-n3nncc3C2)cc1,-5%,·,17,?,·,·
COc1ccc(NS(=O)(=O)c2ccc3c(c2)oc(=O)n3C)cc1Cl,13µM*!,-27%,12,16µM*,-1%,8%
